From PubChem BioAssay
ABCB6 inh 2 – blocks the human ABCB6 transporter. fluorescence ratio to DMSO, % at 10 µM. K562-ABCB6 porphyrin accumulation, flow cytometry, 1 h; stronger effect = lower value. AID 602162. Q9NP58. 0.19% of 360,000 active;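 active = fluorescence ratio to DMSO below 75%, the collection mean minus 3 SD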;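 also: signal is porphyrin accumulated inside mitochondria; lower ratio means ABCB6 inhibition with less porphyrin fluorescence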
Target sequence (Q9NP58 whole entry, looked up): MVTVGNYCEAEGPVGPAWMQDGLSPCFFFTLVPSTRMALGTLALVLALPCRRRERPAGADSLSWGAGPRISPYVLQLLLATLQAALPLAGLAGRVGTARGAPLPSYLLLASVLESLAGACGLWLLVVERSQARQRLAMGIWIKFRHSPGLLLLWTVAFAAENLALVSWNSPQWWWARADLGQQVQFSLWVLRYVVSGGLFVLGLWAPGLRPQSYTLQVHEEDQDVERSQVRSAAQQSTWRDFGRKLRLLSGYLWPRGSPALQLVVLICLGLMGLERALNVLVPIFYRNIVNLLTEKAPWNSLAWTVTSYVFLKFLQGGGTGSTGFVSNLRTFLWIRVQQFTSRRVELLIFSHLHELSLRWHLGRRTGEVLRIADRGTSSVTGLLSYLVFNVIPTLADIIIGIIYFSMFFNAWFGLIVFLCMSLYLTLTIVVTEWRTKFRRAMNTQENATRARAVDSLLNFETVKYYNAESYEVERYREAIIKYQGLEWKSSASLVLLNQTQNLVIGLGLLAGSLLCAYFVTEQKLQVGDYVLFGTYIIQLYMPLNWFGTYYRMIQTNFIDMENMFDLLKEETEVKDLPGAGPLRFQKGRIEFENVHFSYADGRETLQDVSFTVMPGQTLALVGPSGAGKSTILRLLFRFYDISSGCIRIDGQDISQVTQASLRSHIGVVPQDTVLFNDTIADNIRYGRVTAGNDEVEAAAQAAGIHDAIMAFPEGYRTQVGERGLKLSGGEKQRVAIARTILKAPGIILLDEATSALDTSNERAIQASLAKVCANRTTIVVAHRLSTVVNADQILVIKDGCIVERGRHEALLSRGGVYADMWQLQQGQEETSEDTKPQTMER
NRP1-CendR mod – NRP-1/CendR interaction modulation; O14786; FAM-RPARPAR peptide binding to NRP-1, fluorescence polarization; inhibition, % at 25 µM; 0.85% of 360,000 active; AID 602438;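 active = inhibition or corrected inhibition above about 18%, plus a signal ratio from 0.5 to 1.5, limit read from the data, passing the limit was not always enough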
GSIS activator – primary screen for activators of insulin secretion dependent on glucose, INS-1E cells, GLuc reporter luminescence. INS-1E GLuc reporter insulin secretion, 2-3 h. activation, % at 16.6 µM. 0.61% of 370,000 active. AID 743287;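 active = lowest replicate activation of at least 40%, so every replicate reaches that level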
ARNT TACC3 PPI – ARNT/TACC3 interaction disruption | Q9Y6A5 | AID 623870 | 0.66% of 390,000 active | inhibition, % at 9.99 µM | AlphaScreen His-ARNT PAS-B/GST-TACC3 binding, luminescence; TACC3 fragment carries E629A point mutation;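 active = mean inhibition of replicates at least 50% and at least half of replicates each reaching 50%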
iPSC survival up – enhancers of human iPSC single-cell survival; AID 602274; hiPSC single-cell survival, ATPlite luminescence; 100% = ROCK inhibitor wells, 0% = DMSO; 0.044% of 360,000 active; survival enhancement, % at 20 µM; in the data active = survival enhancement above about 18%;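 also: cells exposed to compounds for 16 hours before the ATP read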
Hits are given with their value; 0 = inactive; - = no result shown; + = active, no number. Rows were chosen to be rich in hits. Some 1.8% of all compounds tested hit in one or more screens of this group.

SMILES	ABCB6 inh 2	NRP1-CendR mod	GSIS activator	ARNT TACC3 PPI	iPSC survival up
Cc1ccc(-n2c(O)c(/C=N/NC(=O)c3ccncc3)c(=O)[nH]c2=O)cc1C	0	0	0	62.5	0
COc1cc(/C=C2/C(=O)NC(=O)N(c3ccccc3)C2=O)ccc1O	0	0	0	+	0
O=C(O)[C@H]1[C@H](CO)[C@H]2Cn3c(ccc(-c4cccnc4)c3=O)[C@@H]1N2C(=O)Nc1cc(F)ccc1F	-	-	0	0	-
CCOc1ccc(-n2c(-c3cccs3)nc3ccccc3c2=O)cc1	0	0	0	0	0
CCn1c(O)c(/C=N/NC(=O)c2ccccc2)c(=O)[nH]c1=S	0	0	0	63.1	0
O=C(O)[C@H]1[C@H](CO)[C@H]2Cn3c(ccc(-c4cccc(F)c4)c3=O)[C@@H]1N2CCc1ccccc1	-	-	0	0	-
Cc1cccc2nc(-c3ccccc3)c(-c3ccc(CN4CCC(n5c(=O)[nH]c6cc(Cl)ccc65)CC4)cc3)nc12	-	-	41.9	-	-
CCCCCCC(=O)N/N=C/c1c(O)n(C2CC2)c(=S)[nH]c1=O	0	0	0	30.1	0
CCCCC1(CN2CCCC2=O)C(=O)NC(=O)NC1=O	0	23.4	0	-	0
Cc1[nH]c2ccc(OC(F)(F)F)cc2c1CCNCc1ccc(Cl)cc1	0	0	213.8	0	0
O=C1C=CC(=O)C2C1C1(Cl)C(Cl)=C(Cl)C2(Cl)C1(Cl)Cl (stereo unspecified)	0	25.8	0	0	0
O=C(O)C[C@@H]1CC[C@H]2NC[C@@H](O)COC[C@@H]2O1	-	-	0	0	-
O=C(N/N=C/c1c(O)n(CCc2ccc(F)cc2)c(=O)[nH]c1=O)c1ccncc1	0	0	0	65.4	0
COc1ccc(CC2c3cc(OC)c(OC)cc3CCN2C)cc1O (stereo unspecified)	0	0	43.1	0	0
CCn1nc(/C=C/c2ccccc2)nc2c(=O)n(C)c(=O)nc1-2	0	26.9	0	0	0
C/C=C/c1ccc([C@H]2[C@H]3CN(C(=O)Cc4ccncc4)CCCCN3[C@H]2CO)cc1	-	-	0	0	-
FC(F)(F)CN1C[C@@H]2C(c3ccc(Br)cc3)[C@H](C1)N2CC1CC1 (stereo partly specified)	-	-	0	-	-
O=C(Cc1cccnc1)N1CCCCN2[C@H](C1)[C@@H](c1ccc(/C=C/c3ccccc3)cc1)[C@@H]2CO	-	-	0	0	-
CCCN1[C@@H]2c3ccc(-c4ccc(OC)cc4)c(=O)n3C[C@H]1[C@H](CO)[C@H]2C(=O)OC	-	-	0	0	-
COc1ccc(-n2c(/C=C/c3ccc(O)cc3)nc3ccccc3c2=O)cc1	0	0	0	0	0
CC(=NC(C)c1ccccc1)c1c(O)[nH]c(=O)[nH]c1=O (stereo unspecified)	0	0	103.5	0	0
COC(=O)[C@H]1[C@H](CO)[C@H]2Cn3c(cccc3=O)[C@@H]1N2C(=O)C1CCC1	-	-	-	0	-
COC(=O)[C@H]1[C@H](CO)[C@H]2Cn3c(ccc(-c4ccccc4F)c3=O)[C@@H]1N2C(C)=O	-	-	0	0	-
COc1ccc(Cn2c(O)c(C=NCCCn3ccnc3)c(=O)[nH]c2=O)cc1	0	0	-	0	17.5
CCN(CC)c1ccc(N=Cc2c(O)n(Cc3ccccc3)c(=O)[nH]c2=O)cc1	0	0	41.1	0	0
SMILES	ABCB6 inh 2	NRP1-CendR mod	GSIS activator	ARNT TACC3 PPI	iPSC survival up
CCCCCCC(=O)N/N=C/c1c(O)n(CCc2ccccc2)c(=O)[nH]c1=O	0	0	0	0	0
OC[C@@H]1Nc2ccc(C#Cc3cccnc3)cc2[C@H]2NCC[C@@H]12	-	-	0	-	-
CN1[C@@H]2CN(CC3CC3)C[C@H]1C2c1ccc(Br)cc1 (stereo partly specified)	-	-	0	-	-
CC1NC(=O)NC(=O)C1Br (stereo unspecified)	0	35.9	0	0	0
O=C(N/N=C/c1c(O)n(-c2cccc3ccccc23)c(=O)[nH]c1=O)c1ccncc1	0	0	0	68.2	0
COc1ccc(Cn2c(O)c(/C=N/NC(=O)c3ccncc3)c(=O)[nH]c2=O)cc1	0	0	0	58.0	0
CCCCn1c(O)c(C(C)=NCc2cc(OC)cc(OC)c2)c(=O)[nH]c1=O	0	0	-	26.3	0
COC(=O)[C@H]1[C@H](CO)[C@H]2Cn3c(ccc(-c4cccc(C(=O)N(C)C)c4)c3=O)[C@@H]1N2CC1CC1	-	-	0	-	-
CCCCCCC(=O)N/N=C/c1c(O)n(C(C)CC)c(=S)[nH]c1=O (stereo unspecified)	0	0	0	49.9	0
O=C(N/N=C/c1c(O)n(Cc2ccc(F)cc2)c(=O)[nH]c1=O)c1ccccc1O	0	0	-	-	0
C=C1C(C)C2C(Cc3ccccc3)NC(=O)C23OC(=O)/C=C/C(O)CCCC(C)C/C=C/C3C1O (stereo unspecified)	0	0	0	0	30.4
CCCCC1(CCO)C(=O)NC(=S)NC1=O	0	0	0	0	0
CCCCCCn1c(O)c(C=NCCCn2ccnc2)c(=O)[nH]c1=O	0	0	-	0	0
CCCN1[C@@H]2c3ccc(-c4cccc(OC)c4)c(=O)n3C[C@H]1[C@H](CO)[C@H]2C(=O)OC	-	-	0	-	-
CCn1nc(-c2cccs2)nc2c(=O)n(C)c(=O)nc1-2	0	30.2	-	0	0
O=C(N/N=C/c1c(O)n(CCc2ccccc2)c(=O)[nH]c1=O)c1ccncc1	0	0	0	74.5	0
CC=Cc1ccc2n(c1=O)C[C@@H]1[C@@H](CO)[C@H](C(=O)OC)[C@H]2N1C(=O)CC (mixture of isomers)	-	-	0	0	-
CCC(C)n1c(O)c(C=NC(C)c2ccccc2)c(=O)[nH]c1=S (stereo unspecified)	0	0	-	0	0
O=C(N/N=C/c1c(O)n(Cc2ccccc2)c(=O)[nH]c1=O)c1ccccc1O	0	0	0	62.6	0
COC(=O)[C@H]1[C@H](CO)[C@H]2Cn3c(ccc(-c4ccc(F)cc4)c3=O)[C@@H]1N2Cc1cccnc1	-	-	0	0	-
CC(C)NC(=O)N1CC2C(c3ccccc3)C(C1)N2C (stereo unspecified)	-	-	0	-	-
C=CCn1c(O)c(/C=N/NC(=O)CCCC)c(=O)[nH]c1=S	0	0	0	69.1	0
CCCCn1c(O)c(C(CC)=NCc2cc(OC)cc(OC)c2)c(=O)[nH]c1=O	0	0	0	0	0
CN1C[C@H](CO)C=C2c3cccc4[nH]cc(c34)C[C@H]21	0	45.9	0	0	0
COc1ccc(CCN)cc1O	0	0	0	0	0
FC(F)(F)CN1C[C@@H]2C(c3ccccc3)[C@H](C1)N2CC1CC1 (stereo partly specified)	-	-	0	-	-
CCCCCCCCCCCCCCCC[n+]1ccccc1	0	0	497.2	0	0
CCOc1ccc(N=Cc2c(O)n(-c3ccc(C)c(C)c3)c(=O)[nH]c2=O)cc1	0	0	0	-	0
COc1ccc(/C=C2/C(=O)NC(=O)N(c3ccccc3)C2=O)cc1CN1C(=O)c2ccccc2C1=O	0	0	-	0	0
